Test results taken from PubChem BioAssay AID1159580 (chemical genetic matrix, 2015).
“And” between values parts separate entries of the source, which are not always exact repeats. Equal entries are not always repeated. The whole screen tested about 5,500 compounds, of which about 2,000 (36%) were called active. Inconclusive results (about 18%) are left out. Rule as the data show it: active = normalized growth mostly below about 0.91 (no sharp cut-off); inconclusive = no clear call, values can overlap the other calls; inactive = mostly above about 0.92. This is one part of the list.

Assay: chemical genetic growth profiling, strain panel (AID 1159580);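 also: tested at 20 µM; growth read once vehicle control cultures reached saturation at 30 °C; 1 = growth at the plate median or of vehicle wells; lower values mean less growth of the strain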
Settings: S. cerevisiae deletion strains, growth OD

Measured: normalized growth

CCCc1ncc(C[n+]2ccccc2C)c(N)n1
inactive: locus YAL021C, strain ccr4, hits give low values 0.94 | locus YAL026C, strain drs2, hits give low values 0.999 | locus YAL030W, strain snc1, hits give low values 0.991 | locus YBL061C, strain skt5, hits give low values 0.976 | locus YBR009C, strain hhf1, hits give low values 1.03 | locus YBR021W, strain FUR4, hits give low values 1.06 | locus YBR023C, strain chs3, hits give low values 0.999 | locus YBR171W, strain sec66, hits give low values 0.969 | locus YBR229C, strain ROT2, hits give low values 1 | locus YBR231C, strain swc5, hits give low values 0.966 | locus YBR279W, strain paf1, hits give low values 1.01 | locus YCL011C, strain gbp2, hits give low values 1 | locus YCL016C, strain dcc1, hits give low values 1.01 | locus YCL029C, strain bik1, hits give low values 1 | locus YCL069W, strain vba3, hits give low values 0.981 | locus YCR088W, strain abp1, hits give low values 0.992 | locus YDL005C, strain med2, hits give low values 0.929 | locus YDL035C, strain GPR1, hits give low values 1.01 | locus YDL040C, strain nat1, hits give low values 0.967 | locus YDL074C, strain BRE1, hits give low values 0.99 | locus YDL101C, strain DUN1, hits give low values 1 | locus YDL134C, strain PPH21, hits give low values 0.996 | locus YDL185W, strain tfp1, hits give low values 1.01 | locus YDL192W, strain arf1, hits give low values 0.999 | locus YDR001C, strain nth1, hits give low values 0.987 | locus YDR069C, strain doa4, hits give low values 0.983 | locus YDR101C, strain arx1, hits give low values 1.01 | locus YDR137W, strain rgp1, hits give low values 0.998 | locus YDR159W, strain sac3, hits give low values 0.995 | locus YDR162C, strain NBP2, hits give low values 1.01 | locus YDR195W, strain ref2 0.932 | locus YDR297W, strain sur2, hits give low values 0.999 | locus YDR318W, strain mcm21, hits give low values 0.995 | locus YDR334W, strain swr1, hits give low values 0.992 | locus YDR335W, strain msn5, hits give low values 0.99 | locus YDR388W, hits give low values 0.997 | locus YDR392W, strain spt3, hits give low values 1.08 | locus YDR502C, strain sam2, hits give low values 0.993 | locus YEL003W, strain gim4, hits give low values 0.983 | locus YEL037C, strain rad23, hits give low values 0.984 | locus YEL061C, strain CIN8 (second series), hits give low values 0.988 | locus YEL061C, strain CIN8, hits give low values 1 | locus YER015W, strain faa2, hits give low values 0.992 | locus YER016W, strain bim1, hits give low values 1.02 | locus YER110C, hits give low values 0.99 | locus YER111C, strain swi4, hits give low values 0.983 | locus YER155C, strain BEM2 (second series), hits give low values 0.975 | locus YER155C, strain BEM2, hits give low values 0.991 | locus YER167W, strain BCK2, hits give low values 0.991 | locus YFR010W, strain ubp6, hits give low values 0.99 | locus YGL078C, strain dbp3, hits give low values 0.988 | locus YGL086W, strain mad1, hits give low values 0.984 | locus YGL167C, strain pmr1, hits give low values 0.961 | locus YGL173C, strain kem1, hits give low values 0.947 | locus YGL227W, strain vid30, hits give low values 0.988 | locus YGL240W, strain doc1, hits give low values 0.96 | locus YGL248W, strain PDE1, hits give low values 0.983 | locus YGL253W, strain hxk2, hits give low values 1.01 | locus YGR078C, strain PAC10, hits give low values 0.983 | locus YGR135W, strain pre9, hits give low values 0.984 | locus YGR229C, strain SMI1, hits give low values 0.997 | locus YGR252W, strain gcn5, hits give low values 0.967 | locus YHR013C, strain ard1, hits give low values 0.986 | locus YHR027C, strain rpn1, hits give low values 0.997 | locus YHR030C, strain SLT2, hits give low values 1 and 1.11 | locus YHR079C, strain IRE1 (second series), hits give low values 0.998 | locus YHR079C, strain IRE1, hits give low values 1.04 | locus YHR094C, strain hxt1, hits give low values 0.994 | locus YHR129C, strain ARP1, hits give low values 1 | locus YHR142W, strain chs7, hits give low values 0.976 | locus YHR200W, strain rpn10, hits give low values 0.995 | locus YIL066C, strain RNR3, hits give low values 1.02 | locus YIL073C, strain SPO22, hits give low values 0.975 | locus YIL125W, strain kgd1, hits give low values 0.986 | locus YIR030C, strain dcg1, hits give low values 1.02 | locus YJL092W, strain hpr5, hits give low values 0.959 | locus YJL095W, strain BCK1 (second series), hits give low values 0.95 | locus YJL095W, strain BCK1, hits give low values 1.03 and 1.04 | locus YJL115W, strain asf1, hits give low values 0.981 | locus YJL129C, strain trk1, hits give low values 0.966 | locus YJL134W, strain LCB3, hits give low values 1.01 | locus YJL154C, strain vps35, hits give low values 0.972 | locus YJL164C, strain tpk1, hits give low values 1.01 | locus YJL166W, strain qcr8, hits give low values 0.941 | locus YJL168C, strain set2, hits give low values 1 | locus YJL187C, strain SWE1 (second series), hits give low values 0.988 | locus YJR043C, strain POL32, hits give low values 0.989 | locus YJR066W, strain TOR1, hits give low values 0.993 | locus YJR075W, strain HOC1, hits give low values 0.988 | locus YKL009W, strain mrt4, hits give low values 0.958 | locus YKL068W, hits give low values 0.995 | locus YKL085W, strain MDH1 (second series), hits give low values 0.983 | locus YKL085W, strain MDH1, hits give low values 0.983 | locus YKL160W, strain elf1, hits give low values 0.981 | locus YKL190W, strain CNB1, hits give low values 1.01 | locus YKR001C, strain vps1, hits give low values 1 | locus YKR091W, strain srl3, hits give low values 0.964 | locus YLL001W, strain dnm1, hits give low values 0.931 | locus YLL026W, hits give low values 0.983 | locus YLL041C, strain sdh2, hits give low values 0.991 | locus YLR027C, strain aat2, hits give low values 0.983 | locus YLR039C, strain RIC1, hits give low values 0.944 | locus YLR058C, strain SHM2, hits give low values 1.01 | locus YLR102C, strain apc9, hits give low values 0.995 | locus YLR113W, strain HOG1, hits give low values 1.05 | locus YLR221C, strain rsa3, hits give low values 1.02 | locus YLR258W, strain gsy2, hits give low values 0.991 | locus YLR262C, strain YPT6 (second series), hits give low values 0.951 | locus YLR262C, strain YPT6, hits give low values 0.988 | locus YLR268W, strain sec22, hits give low values 0.985 | locus YLR320W, strain mms22, hits give low values 1.01 | locus YLR330W, strain CHS5, hits give low values 1.01 | locus YLR342W, strain FKS1 (second series), hits give low values 0.999 | locus YLR342W, strain FKS1, hits give low values 0.958 | locus YLR357W, strain rsc2, hits give low values 0.977 | locus YLR370C, strain arc18, hits give low values 0.997 | locus YLR371W, strain rom2, hits give low values 0.996 | locus YLR384C, strain iki3, hits give low values 0.976 | locus YLR418C, strain cdc73, hits give low values 0.977 | locus YML016C, strain PPZ1, hits give low values 1.01 | locus YML032C, strain rad52, hits give low values 0.988 | locus YML120C, strain ndi1, hits give low values 0.98 | locus YML124C, strain tub3, hits give low values 0.989 | locus YMR058W, strain fet3, hits give low values 0.975 | locus YMR078C, strain ctf18, hits give low values 0.999 | locus YMR125W, strain sto1, hits give low values 0.969 | locus YMR129W, hits give low values 0.986 | locus YMR205C, strain PFK2, hits give low values 0.982 | locus YMR223W, strain ubp8, hits give low values 0.997 | locus YMR231W, strain pep5, hits give low values 0.978 | locus YMR307W, strain GAS1, hits give low values 1.06 | locus YNL067W, strain RPL9B, hits give low values 0.992 | locus YNL071W, strain lat1, hits give low values 0.995 | locus YNL153C, strain GIM3, hits give low values 0.987 | locus YNL183C, strain NPR1, hits give low values 0.988 | locus YNL209W, strain ssb2, hits give low values 0.993 | locus YNL233W, strain BNI4, hits give low values 1.01 | locus YNL248C, strain rpa49, hits give low values 0.995 | locus YNL250W, strain rad50, hits give low values 0.994 | locus YNL271C, strain bni1, hits give low values 1 | locus YNL298W, strain CLA4, hits give low values 0.995 | locus YNL307C, strain MCK1, hits give low values 0.992 | locus YNL322C, strain KRE1 (second series), hits give low values 0.961 | locus YNR049C, strain mso1, hits give low values 0.987 | locus YNR052C, strain pop2, hits give low values 0.999 | locus YOL012C, strain htz1 0.884 | locus YOL147C, strain pex11, hits give low values 0.994 | locus YOR001W, strain rrp6, hits give low values 0.979 | locus YOR061W, strain CKA2, hits give low values 1.01 | locus YOR069W, strain VPS5, hits give low values 1 | locus YOR070C, strain gyp1, hits give low values 0.992 | locus YOR080W, strain dia2, hits give low values 0.965 | locus YOR083W, strain WHI5, hits give low values 0.94 | locus YOR106W, strain vam3, hits give low values 0.945 | locus YOR136W, strain idh2, hits give low values 0.983 | locus YOR144C, strain elg1, hits give low values 0.989 | locus YOR184W, strain ser1, hits give low values 0.993 | locus YOR231W, strain MKK1, hits give low values 1.04 | locus YOR265W, strain rbl2, hits give low values 0.987 | locus YOR270C, strain vph1, hits give low values 1 | locus YOR290C, strain snf2, hits give low values 1.01 | locus YOR316C, strain cot1, hits give low values 0.997 | locus YPL051W, strain arl3, hits give low values 0.998 | locus YPL055C, strain LGE1, hits give low values 1.01 | locus YPL078C, strain atp4, hits give low values 0.954 | locus YPL106C, strain sse1, hits give low values 1 | locus YPL240C, strain hsp82, hits give low values 0.985 | locus YPL256C, strain CLN2, hits give low values 1.08 | locus YPR119W, strain clb2, hits give low values 0.998 | locus YPR141C, strain kar3, hits give low values 0.976 | locus YPR163C, strain tif3, hits give low values 0.987 | locus YPR167C, strain met16, hits give low values 0.991 | strain wtn01, hits give low values 0.973
